# In publication PMC7862700, “An all-to-all approach to the identification of sequence-specific readers for epigenetic DNA modifications on cytosine”:
# Columns and labels:
# Test in all cases: DAPPL (digital affinity profiling via proximity ligation, sequencing); 10 mM Tris-HCl pH 7.5, 50 mM NaCl, 1 mM DTT, 4% glycerol, room temperature, 30 min; GST-TFs on glutathione beads, 16-mer random dsDNA library, 0.1% formaldehyde crosslink after washing; high values mean tight binding
# FLI1 = target: T1, FLI1 (Homo sapiens, UniProt Q01543 1-452); conditions: protein: recombinant; tags: N-terminal GST; dsDNA, one strand shown
# T1 sequence: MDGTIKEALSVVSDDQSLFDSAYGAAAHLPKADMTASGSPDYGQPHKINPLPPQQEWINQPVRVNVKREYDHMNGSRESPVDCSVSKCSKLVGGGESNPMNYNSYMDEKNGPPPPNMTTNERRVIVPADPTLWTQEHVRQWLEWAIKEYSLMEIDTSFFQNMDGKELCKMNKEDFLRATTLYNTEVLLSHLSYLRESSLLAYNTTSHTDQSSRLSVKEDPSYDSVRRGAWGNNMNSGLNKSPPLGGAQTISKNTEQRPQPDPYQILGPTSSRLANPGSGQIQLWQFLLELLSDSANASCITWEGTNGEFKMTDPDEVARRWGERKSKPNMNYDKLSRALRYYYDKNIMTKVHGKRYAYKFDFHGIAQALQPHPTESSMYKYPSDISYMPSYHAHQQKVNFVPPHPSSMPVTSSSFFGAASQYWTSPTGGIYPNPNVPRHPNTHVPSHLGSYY
# In short: (§1)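 The binding signal reported is, for every hexamer, its read frequency for a factor over its read frequency for the tag-only sample. Reads came from pools of yeast-expressed, GST-fused human transcription factors on glutathione beads, barcoded with DNA and mixed with that sample, which were incubated with 200 nmole of a random double-stranded 16-mer DNA library in Tris/NaCl/DTT/glycerol buffer at room temperature for 30 min. After washing, the pools were crosslinked with 0.1% formaldehyde, proximity-ligated with BsaI/T4 ligase for 1 h at 37 °C, PCR-amplified and sequenced on an Illumina NextSeq500.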
# ELK1 = target: T2, ELK1 (Homo sapiens, UniProt P19419 1-428); conditions: protein: recombinant; tags: N-terminal GST; dsDNA, one strand shown
# T2 sequence: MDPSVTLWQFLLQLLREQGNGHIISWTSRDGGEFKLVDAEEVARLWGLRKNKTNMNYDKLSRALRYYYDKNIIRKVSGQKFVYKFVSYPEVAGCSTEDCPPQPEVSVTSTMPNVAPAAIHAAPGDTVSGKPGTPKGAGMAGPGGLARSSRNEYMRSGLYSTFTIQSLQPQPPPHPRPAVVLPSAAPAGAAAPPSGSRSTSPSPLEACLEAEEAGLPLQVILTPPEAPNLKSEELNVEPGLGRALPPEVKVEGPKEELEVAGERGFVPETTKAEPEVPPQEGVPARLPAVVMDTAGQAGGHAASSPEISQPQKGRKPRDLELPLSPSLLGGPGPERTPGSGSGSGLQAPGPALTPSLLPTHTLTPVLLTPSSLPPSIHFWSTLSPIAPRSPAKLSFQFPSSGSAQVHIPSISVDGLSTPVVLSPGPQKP
# In short: as §1
# GABPA = target: T3, GABPA (Homo sapiens, UniProt Q06546 1-454); conditions: protein: recombinant; tags: N-terminal GST; dsDNA, one strand shown
# T3 sequence: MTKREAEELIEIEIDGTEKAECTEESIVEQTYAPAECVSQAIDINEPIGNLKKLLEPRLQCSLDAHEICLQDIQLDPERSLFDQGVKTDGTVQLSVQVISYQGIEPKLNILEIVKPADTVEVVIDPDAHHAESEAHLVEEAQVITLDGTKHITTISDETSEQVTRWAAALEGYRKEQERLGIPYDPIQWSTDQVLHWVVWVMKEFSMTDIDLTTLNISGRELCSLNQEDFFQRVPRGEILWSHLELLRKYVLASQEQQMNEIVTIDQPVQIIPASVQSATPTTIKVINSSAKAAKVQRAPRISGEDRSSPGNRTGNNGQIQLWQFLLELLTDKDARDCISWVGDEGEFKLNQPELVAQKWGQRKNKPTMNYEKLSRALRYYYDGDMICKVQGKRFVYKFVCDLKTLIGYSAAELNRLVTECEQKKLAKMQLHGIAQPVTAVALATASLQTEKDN
# In short: as §1
# ERG = target: T4, ERG (Homo sapiens, UniProt P11308 1-479); conditions: protein: recombinant; tags: N-terminal GST; dsDNA, one strand shown
# T4 sequence: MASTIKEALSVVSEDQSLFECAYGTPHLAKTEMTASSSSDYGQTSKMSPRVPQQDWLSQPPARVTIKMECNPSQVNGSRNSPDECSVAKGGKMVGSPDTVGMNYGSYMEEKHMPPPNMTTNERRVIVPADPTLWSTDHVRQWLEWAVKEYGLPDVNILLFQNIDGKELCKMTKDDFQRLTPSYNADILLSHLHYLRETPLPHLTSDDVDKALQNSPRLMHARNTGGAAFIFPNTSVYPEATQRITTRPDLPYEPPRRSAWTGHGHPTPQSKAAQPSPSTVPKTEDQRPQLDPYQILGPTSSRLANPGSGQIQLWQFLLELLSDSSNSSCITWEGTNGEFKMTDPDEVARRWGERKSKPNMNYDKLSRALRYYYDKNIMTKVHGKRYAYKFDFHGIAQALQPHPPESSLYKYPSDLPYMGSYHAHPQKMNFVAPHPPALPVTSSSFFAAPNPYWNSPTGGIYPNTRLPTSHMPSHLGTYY
# In short: as §1
# ELF1 = ELF1 (Homo sapiens, UniProt P32519 1-619); conditions: protein: recombinant; tags: N-terminal GST; dsDNA, one strand shown
# ELF1, sequence (P32519 whole entry): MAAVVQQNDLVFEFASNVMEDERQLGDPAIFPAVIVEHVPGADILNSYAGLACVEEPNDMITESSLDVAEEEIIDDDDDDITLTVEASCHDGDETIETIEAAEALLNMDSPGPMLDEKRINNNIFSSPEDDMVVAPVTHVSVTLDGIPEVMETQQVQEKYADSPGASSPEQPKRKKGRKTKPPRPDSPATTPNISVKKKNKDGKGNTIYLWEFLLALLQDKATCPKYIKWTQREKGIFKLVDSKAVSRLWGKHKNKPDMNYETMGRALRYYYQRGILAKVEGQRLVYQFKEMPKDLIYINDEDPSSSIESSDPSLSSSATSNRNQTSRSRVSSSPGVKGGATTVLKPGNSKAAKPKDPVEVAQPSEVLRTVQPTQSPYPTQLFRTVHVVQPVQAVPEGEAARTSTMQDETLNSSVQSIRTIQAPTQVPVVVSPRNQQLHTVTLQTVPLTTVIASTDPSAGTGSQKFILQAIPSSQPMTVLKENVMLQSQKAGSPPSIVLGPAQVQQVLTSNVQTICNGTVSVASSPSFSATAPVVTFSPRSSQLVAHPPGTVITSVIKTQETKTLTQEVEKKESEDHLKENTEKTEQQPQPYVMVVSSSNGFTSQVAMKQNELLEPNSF
# In short: as §1
# EHF = target: T5, EHF (Homo sapiens, UniProt Q9NZC4 1-300); conditions: protein: recombinant; tags: N-terminal GST; dsDNA, one strand shown
# T5 sequence: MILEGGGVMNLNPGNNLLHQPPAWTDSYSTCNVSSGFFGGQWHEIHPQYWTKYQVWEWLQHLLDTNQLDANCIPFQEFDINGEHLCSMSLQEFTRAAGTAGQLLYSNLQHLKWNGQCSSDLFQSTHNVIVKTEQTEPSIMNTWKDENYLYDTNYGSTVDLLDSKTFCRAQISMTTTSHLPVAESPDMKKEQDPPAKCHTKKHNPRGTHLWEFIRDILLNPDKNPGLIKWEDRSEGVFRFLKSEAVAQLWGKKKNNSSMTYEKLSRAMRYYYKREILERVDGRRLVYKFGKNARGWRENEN
# In short: as §1
# SPI1 = SPI1 (Homo sapiens, UniProt P17947 1-270); conditions: protein: recombinant; tags: N-terminal GST; dsDNA, one strand shown
# In short: as §1
# SPIB = SPIB (Homo sapiens, UniProt Q01892 1-262); conditions: protein: recombinant; tags: N-terminal GST; dsDNA, one strand shown
# SPIB, sequence (Q01892 whole entry): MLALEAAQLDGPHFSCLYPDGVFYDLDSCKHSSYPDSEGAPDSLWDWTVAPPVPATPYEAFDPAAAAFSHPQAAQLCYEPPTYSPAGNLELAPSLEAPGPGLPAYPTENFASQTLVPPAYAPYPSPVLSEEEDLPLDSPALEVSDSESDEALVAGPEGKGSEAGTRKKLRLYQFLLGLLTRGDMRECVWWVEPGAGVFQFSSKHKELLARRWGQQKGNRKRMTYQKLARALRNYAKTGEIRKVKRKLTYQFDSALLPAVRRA
# In short: as §1
# ELK3 = target: T6, ELK3 (Homo sapiens, UniProt P41970 1-407); conditions: protein: recombinant; tags: N-terminal GST; dsDNA, one strand shown
# T6 sequence: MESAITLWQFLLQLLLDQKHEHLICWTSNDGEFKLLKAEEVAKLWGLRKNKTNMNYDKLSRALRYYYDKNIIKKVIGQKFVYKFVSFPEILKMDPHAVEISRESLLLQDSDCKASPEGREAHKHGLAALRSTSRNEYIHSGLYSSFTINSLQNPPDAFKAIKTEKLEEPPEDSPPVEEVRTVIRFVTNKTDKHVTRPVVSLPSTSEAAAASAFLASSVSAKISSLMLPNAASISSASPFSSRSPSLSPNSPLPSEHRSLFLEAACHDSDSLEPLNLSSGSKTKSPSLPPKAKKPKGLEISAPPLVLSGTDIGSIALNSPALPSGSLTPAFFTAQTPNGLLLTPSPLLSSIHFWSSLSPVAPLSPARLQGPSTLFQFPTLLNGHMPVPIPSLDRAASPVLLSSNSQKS
# In short: as §1
# FEV = target: T7, FEV (Homo sapiens, UniProt Q99581 1-238); conditions: protein: recombinant; tags: N-terminal GST; dsDNA, one strand shown
# T7 sequence: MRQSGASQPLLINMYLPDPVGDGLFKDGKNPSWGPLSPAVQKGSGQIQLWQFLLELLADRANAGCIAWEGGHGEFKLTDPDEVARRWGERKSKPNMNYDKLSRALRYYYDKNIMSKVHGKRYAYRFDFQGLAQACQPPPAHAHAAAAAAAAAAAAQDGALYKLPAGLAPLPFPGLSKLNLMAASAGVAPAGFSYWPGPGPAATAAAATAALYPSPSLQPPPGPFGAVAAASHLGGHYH
# In short: as §1
# ETV5 = ETV5 (Homo sapiens, UniProt P41161 1-510); conditions: protein: recombinant; tags: N-terminal GST; dsDNA, one strand shown
# ETV5, sequence (P41161 whole entry): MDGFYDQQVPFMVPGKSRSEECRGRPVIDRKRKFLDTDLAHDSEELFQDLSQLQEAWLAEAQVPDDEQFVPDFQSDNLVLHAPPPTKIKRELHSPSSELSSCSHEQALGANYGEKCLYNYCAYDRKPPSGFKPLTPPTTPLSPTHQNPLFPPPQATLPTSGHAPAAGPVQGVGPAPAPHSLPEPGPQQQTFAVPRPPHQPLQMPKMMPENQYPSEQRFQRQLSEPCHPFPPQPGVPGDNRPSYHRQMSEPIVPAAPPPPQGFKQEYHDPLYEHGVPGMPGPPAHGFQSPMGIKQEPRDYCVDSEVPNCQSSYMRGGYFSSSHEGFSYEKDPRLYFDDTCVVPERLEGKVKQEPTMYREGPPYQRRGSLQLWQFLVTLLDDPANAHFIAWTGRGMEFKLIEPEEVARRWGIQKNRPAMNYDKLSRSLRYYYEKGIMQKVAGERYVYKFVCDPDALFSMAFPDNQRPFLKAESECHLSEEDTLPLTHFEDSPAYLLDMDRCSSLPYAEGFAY
# In short: as §1
# HSF1 = HSF1 (Homo sapiens, UniProt Q00613 1-529); conditions: protein: recombinant; tags: N-terminal GST; chain copies: 3; dsDNA, one strand shown
# HSF1, sequence (Q00613 whole entry): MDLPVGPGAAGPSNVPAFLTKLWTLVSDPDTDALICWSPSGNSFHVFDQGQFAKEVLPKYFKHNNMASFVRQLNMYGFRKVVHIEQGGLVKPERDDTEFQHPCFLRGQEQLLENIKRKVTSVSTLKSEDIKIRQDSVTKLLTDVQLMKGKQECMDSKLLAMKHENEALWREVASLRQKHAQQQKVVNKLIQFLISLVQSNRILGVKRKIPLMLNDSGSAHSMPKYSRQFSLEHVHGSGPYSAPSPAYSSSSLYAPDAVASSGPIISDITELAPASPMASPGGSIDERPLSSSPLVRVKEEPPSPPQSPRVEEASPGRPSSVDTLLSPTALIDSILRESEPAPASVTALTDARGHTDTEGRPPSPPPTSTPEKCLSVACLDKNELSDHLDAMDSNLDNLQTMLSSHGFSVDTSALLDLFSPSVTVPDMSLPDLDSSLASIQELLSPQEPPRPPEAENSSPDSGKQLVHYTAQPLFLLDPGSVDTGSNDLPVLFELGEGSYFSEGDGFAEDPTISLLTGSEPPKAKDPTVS
# In short: as §1
# SPIC = target: T8, SPIC (Homo sapiens, UniProt Q8N5J4 1-248); conditions: protein: recombinant; tags: N-terminal GST; dsDNA, one strand shown
# T8 sequence: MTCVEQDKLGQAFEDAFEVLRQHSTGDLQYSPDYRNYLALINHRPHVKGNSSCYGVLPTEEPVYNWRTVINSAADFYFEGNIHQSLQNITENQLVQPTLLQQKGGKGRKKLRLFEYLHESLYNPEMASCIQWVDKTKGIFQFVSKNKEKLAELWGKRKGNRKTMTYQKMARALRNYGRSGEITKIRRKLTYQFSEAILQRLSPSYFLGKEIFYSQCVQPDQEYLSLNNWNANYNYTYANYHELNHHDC
# In short: as §1
# ELF4 = ELF4 (Homo sapiens, UniProt Q99607 1-663); conditions: protein: recombinant; tags: N-terminal GST; dsDNA, one strand shown
# ELF4, sequence (Q99607 whole entry): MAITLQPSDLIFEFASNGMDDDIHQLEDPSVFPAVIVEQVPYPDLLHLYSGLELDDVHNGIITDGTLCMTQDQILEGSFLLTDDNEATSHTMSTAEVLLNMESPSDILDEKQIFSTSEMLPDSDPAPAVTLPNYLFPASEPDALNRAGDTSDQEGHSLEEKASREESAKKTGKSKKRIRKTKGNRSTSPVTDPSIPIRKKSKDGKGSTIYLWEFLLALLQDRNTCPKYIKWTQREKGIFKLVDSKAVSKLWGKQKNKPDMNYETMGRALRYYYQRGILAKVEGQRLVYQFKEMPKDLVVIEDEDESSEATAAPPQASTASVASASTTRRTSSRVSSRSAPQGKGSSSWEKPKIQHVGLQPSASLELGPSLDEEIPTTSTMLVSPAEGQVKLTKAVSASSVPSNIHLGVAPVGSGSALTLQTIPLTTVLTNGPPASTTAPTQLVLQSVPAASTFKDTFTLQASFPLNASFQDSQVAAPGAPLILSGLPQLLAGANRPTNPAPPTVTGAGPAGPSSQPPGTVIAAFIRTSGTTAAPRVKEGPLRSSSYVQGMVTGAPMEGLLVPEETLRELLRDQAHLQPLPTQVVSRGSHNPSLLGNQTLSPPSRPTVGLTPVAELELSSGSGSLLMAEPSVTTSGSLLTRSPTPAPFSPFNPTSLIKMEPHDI
# In short: as §1
# ELK4 = target: T9, ELK4 (Homo sapiens, UniProt P28324-2 1-405); conditions: protein: recombinant; tags: N-terminal GST; dsDNA, one strand shown
# T9 sequence: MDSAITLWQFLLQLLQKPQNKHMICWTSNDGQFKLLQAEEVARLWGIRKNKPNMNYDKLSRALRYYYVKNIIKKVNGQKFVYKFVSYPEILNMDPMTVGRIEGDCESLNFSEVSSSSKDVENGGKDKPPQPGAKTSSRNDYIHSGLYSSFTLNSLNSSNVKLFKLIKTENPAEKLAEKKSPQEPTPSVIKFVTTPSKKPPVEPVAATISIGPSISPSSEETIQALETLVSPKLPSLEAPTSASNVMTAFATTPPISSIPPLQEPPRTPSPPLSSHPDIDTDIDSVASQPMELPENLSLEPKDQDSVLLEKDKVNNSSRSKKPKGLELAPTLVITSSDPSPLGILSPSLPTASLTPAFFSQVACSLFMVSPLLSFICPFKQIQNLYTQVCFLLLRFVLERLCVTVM
# In short: as §1
# ETV2 = target: T10, ETV2 (Homo sapiens, UniProt O00321 1-342); conditions: protein: recombinant; tags: N-terminal GST; dsDNA, one strand shown
# T10 sequence: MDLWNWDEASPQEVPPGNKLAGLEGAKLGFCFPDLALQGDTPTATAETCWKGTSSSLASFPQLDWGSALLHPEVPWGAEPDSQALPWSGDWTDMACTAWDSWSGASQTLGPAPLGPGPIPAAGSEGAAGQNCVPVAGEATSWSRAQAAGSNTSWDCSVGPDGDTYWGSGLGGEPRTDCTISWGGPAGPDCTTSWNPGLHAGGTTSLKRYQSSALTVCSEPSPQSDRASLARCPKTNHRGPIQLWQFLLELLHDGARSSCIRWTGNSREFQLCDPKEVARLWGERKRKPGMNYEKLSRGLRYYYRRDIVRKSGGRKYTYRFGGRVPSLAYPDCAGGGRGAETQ
# In short: as §1
# ELF3 = target: T11, ELF3 (Homo sapiens, UniProt P78545 1-371); conditions: protein: recombinant; tags: N-terminal GST; dsDNA, one strand shown
# T11 sequence: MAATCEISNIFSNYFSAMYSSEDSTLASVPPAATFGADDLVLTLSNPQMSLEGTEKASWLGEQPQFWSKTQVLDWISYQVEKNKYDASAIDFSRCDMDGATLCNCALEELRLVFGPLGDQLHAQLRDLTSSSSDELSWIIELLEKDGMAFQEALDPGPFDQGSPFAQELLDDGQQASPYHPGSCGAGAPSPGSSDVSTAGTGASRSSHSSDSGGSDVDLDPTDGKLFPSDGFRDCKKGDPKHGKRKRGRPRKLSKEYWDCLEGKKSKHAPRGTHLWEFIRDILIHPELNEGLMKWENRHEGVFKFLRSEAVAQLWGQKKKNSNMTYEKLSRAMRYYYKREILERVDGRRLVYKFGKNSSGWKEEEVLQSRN
# In short: as §1
# ETV1 = ETV1 (Homo sapiens, UniProt P50549 1-477); conditions: protein: recombinant; tags: N-terminal GST; dsDNA, one strand shown
# ETV1, sequence (P50549 whole entry): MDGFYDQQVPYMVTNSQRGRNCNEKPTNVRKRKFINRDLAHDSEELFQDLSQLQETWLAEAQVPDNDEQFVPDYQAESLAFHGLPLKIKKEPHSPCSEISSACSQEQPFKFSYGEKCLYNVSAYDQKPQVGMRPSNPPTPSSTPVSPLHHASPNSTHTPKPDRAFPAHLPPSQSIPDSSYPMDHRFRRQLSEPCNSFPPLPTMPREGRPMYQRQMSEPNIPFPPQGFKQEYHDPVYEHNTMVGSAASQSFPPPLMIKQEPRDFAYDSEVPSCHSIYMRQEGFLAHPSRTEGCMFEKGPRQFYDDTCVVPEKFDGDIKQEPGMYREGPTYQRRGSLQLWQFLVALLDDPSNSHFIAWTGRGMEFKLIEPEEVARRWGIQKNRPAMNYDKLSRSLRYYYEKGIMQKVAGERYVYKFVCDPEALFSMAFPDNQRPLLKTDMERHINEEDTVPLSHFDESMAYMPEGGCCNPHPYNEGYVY
# In short: as §1
sequence,measurement,setting,value
CGCGTC,binding signal,FLI1,"1.33 fold enrichment (6-mer frequency, TF over GST control)"
same,binding signal,ELK1,"1.24 fold enrichment (6-mer frequency, TF over GST control)"
same,binding signal,GABPA,"1.26 fold enrichment (6-mer frequency, TF over GST control)"
same,binding signal,ERG,"1.27 fold enrichment (6-mer frequency, TF over GST control)"
same,binding signal,ELF1,"1.28 fold enrichment (6-mer frequency, TF over GST control)"
same,binding signal,EHF,"1.25 fold enrichment (6-mer frequency, TF over GST control)"
same,binding signal,SPI1,"1.27 fold enrichment (6-mer frequency, TF over GST control)"
same,binding signal,SPIB,"1.32 fold enrichment (6-mer frequency, TF over GST control)"
same,binding signal,ELK3,"1.08 fold enrichment (6-mer frequency, TF over GST control)"
same,binding signal,FEV,"1.2 fold enrichment (6-mer frequency, TF over GST control)"
same,binding signal,ETV5,"1.06 fold enrichment (6-mer frequency, TF over GST control)"
same,binding signal,HSF1,"1.02 fold enrichment (6-mer frequency, TF over GST control)"
same,binding signal,SPIC,"1.39 fold enrichment (6-mer frequency, TF over GST control)"
same,binding signal,ELF4,"1.19 fold enrichment (6-mer frequency, TF over GST control)"
same,binding signal,ELK4,"1.48 fold enrichment (6-mer frequency, TF over GST control)"
same,binding signal,ETV2,"1.35 fold enrichment (6-mer frequency, TF over GST control)"
same,binding signal,ELF3,"1.44 fold enrichment (6-mer frequency, TF over GST control)"
same,binding signal,ETV1,"1.22 fold enrichment (6-mer frequency, TF over GST control)"
